# Measured values as given in PMC5540273 (PLoS ONE, 2017).
# Experiments:
# Details in all cases: concentration: 1 μM, replicates: in singlicate; n = 1
# [1] = system: AAK1
# [2] = system: ABL1-nonphosphorylated
# [3] = system: ABL1-phosphorylated
# [4] = system: ABL2
# [5] = system: ACVR1B
# [6] = system: ACVR1
# [7] = system: ACVR2A
# [8] = system: ACVR2B
# [9] = system: ACVRL1
# [10] = system: T1, ADCK3
# T1 construct: gene CABC1
# [11] = system: ADCK4
# [12] = system: AKT1
# [13] = system: AKT2
# [14] = system: AKT3
# [15] = system: ALK
# [16] = system: T2, AMPK-alpha1
# T2 construct: gene PRKAA1
# [17] = system: T3, AMPK-alpha2
# T3 construct: gene PRKAA2
# [18] = system: ANKK1
# [19] = system: T4, ARK5
# T4 construct: gene NUAK1
# [20] = system: T5, ASK1
# T5 construct: gene MAP3K5
# 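Further: KINOMEscan kinase panel screen.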
compound,measurement,setting,value
COc1cccc(C2=C(Nc3ccc(Cl)c(C(=O)O)c3)C(=O)NC2=O)c1 [SB-390769],%Inh,[1],9%
same,%Inh,[2],11%
same,%Inh,[3],100%
same,%Inh,[4],16%
same,%Inh,[5],0%
same,%Inh,[6],15%
same,%Inh,[7],100%
same,%Inh,[8],5%
same,%Inh,[9],0%
same,%Inh,[10],0%
same,%Inh,[11],22%
same,%Inh,[12],0%
same,%Inh,[13],0%
same,%Inh,[14],0%
same,%Inh,[15],36%
same,%Inh,[16],6%
same,%Inh,[17],2%
same,%Inh,[18],99.4%
same,%Inh,[19],24%
same,%Inh,[20],12%
Cc1cccc(NC(=O)Nc2ccc(Oc3ncnc4ccn(C)c34)cc2)c1,%Inh,[1],0%
same,%Inh,[2],33%
same,%Inh,[3],23%
same,%Inh,[4],0%
same,%Inh,[5],0%
same,%Inh,[6],4%
same,%Inh,[7],2%
same,%Inh,[8],0%
same,%Inh,[9],0%
same,%Inh,[10],0%
same,%Inh,[11],0%
same,%Inh,[12],0%
same,%Inh,[13],0%
same,%Inh,[14],0%
same,%Inh,[15],0%
same,%Inh,[16],9%
same,%Inh,[17],0%
same,%Inh,[18],0%
same,%Inh,[19],0%
same,%Inh,[20],0%
O=C(NC1CCN(c2ccnc(Nc3ccc(F)cc3)n2)C1)c1cc2ccccc2s1 (centres unmarked) [GSK1379716],%Inh,[1],7%
same,%Inh,[2],0%
same,%Inh,[3],0%
same,%Inh,[4],21%
same,%Inh,[5],0%
same,%Inh,[6],0%
same,%Inh,[7],0%
same,%Inh,[8],5%
same,%Inh,[9],11%
same,%Inh,[10],24%
same,%Inh,[11],61%
same,%Inh,[12],0%
same,%Inh,[13],16%
same,%Inh,[14],0%
same,%Inh,[15],3%
same,%Inh,[16],7%
same,%Inh,[17],20%
same,%Inh,[18],0%
same,%Inh,[19],21%
same,%Inh,[20],14%
COC(=O)Nc1nc2cc(Oc3ccc(NC(=O)Nc4cc(C(F)(F)F)ccc4F)cn3)ccc2[nH]1.Cl.Cl [GW681170],%Inh,[1],51%
same,%Inh,[2],99.1%
same,%Inh,[3],74%
same,%Inh,[4],82%
same,%Inh,[5],0%
same,%Inh,[6],0%
same,%Inh,[7],0%
same,%Inh,[8],0%
same,%Inh,[9],0%
same,%Inh,[10],2%
same,%Inh,[11],19%
same,%Inh,[12],0%
same,%Inh,[13],0%
same,%Inh,[14],0%
same,%Inh,[15],6%
same,%Inh,[16],19%
same,%Inh,[17],23%
same,%Inh,[18],8%
same,%Inh,[19],0%
same,%Inh,[20],10%
COc1ccc(-c2coc3ccc(-c4nnc(SCc5ccc(OC)c(C(F)(F)F)c5)o4)cc23)cc1,%Inh,[1],2%
same,%Inh,[2],13%
same,%Inh,[3],0%
same,%Inh,[4],24%
same,%Inh,[5],7%
same,%Inh,[6],28%
same,%Inh,[7],0%
same,%Inh,[8],0%
same,%Inh,[9],26%
same,%Inh,[10],21%
same,%Inh,[11],10%
same,%Inh,[12],4%
same,%Inh,[13],0%
same,%Inh,[14],0%
same,%Inh,[15],0%
same,%Inh,[16],31%
same,%Inh,[17],0%
same,%Inh,[18],38%
same,%Inh,[19],0%
same,%Inh,[20],17%
COc1cc(Nc2nccc(N3CCC(NC(=O)Nc4cccc(C(C)=O)c4)C3)n2)cc(OC)c1OC (centres unmarked) [GSK1379753],%Inh,[1],65%
same,%Inh,[2],0%
same,%Inh,[3],0%
same,%Inh,[4],17%
same,%Inh,[5],0%
same,%Inh,[6],0%
same,%Inh,[7],0%
same,%Inh,[8],100%
same,%Inh,[9],0%
same,%Inh,[10],0%
same,%Inh,[11],55%
same,%Inh,[12],0%
same,%Inh,[13],0%
same,%Inh,[14],0%
same,%Inh,[15],44%
same,%Inh,[16],0%
same,%Inh,[17],0%
same,%Inh,[18],41%
same,%Inh,[19],27%
same,%Inh,[20],0%
CN(C)S(=O)(=O)c1cc(-c2ccc3nccc(-c4cccc(S(N)(=O)=O)c4)c3c2)cnc1N [GSK1669921],%Inh,[1],26%
same,%Inh,[2],0%
same,%Inh,[3],0%
same,%Inh,[4],17%
same,%Inh,[5],0%
same,%Inh,[6],88%
same,%Inh,[7],0%
same,%Inh,[8],0%
same,%Inh,[9],0%
same,%Inh,[10],16%
same,%Inh,[11],0%
same,%Inh,[12],0%
same,%Inh,[13],5%
same,%Inh,[14],0%
same,%Inh,[15],30%
same,%Inh,[16],3%
same,%Inh,[17],0%
same,%Inh,[18],5%
same,%Inh,[19],11%
same,%Inh,[20],0%
Nc1ncc(-c2ccc3nccc(-c4ccncc4)c3c2)cc1S(=O)(=O)N1CCOCC1 [GSK1627798],%Inh,[1],18%
same,%Inh,[2],0%
same,%Inh,[3],0%
same,%Inh,[4],13%
same,%Inh,[5],0%
same,%Inh,[6],0%
same,%Inh,[7],0%
same,%Inh,[8],0%
same,%Inh,[9],0%
same,%Inh,[10],49%
same,%Inh,[11],24%
same,%Inh,[12],0%
same,%Inh,[13],12%
same,%Inh,[14],0%
same,%Inh,[15],30%
same,%Inh,[16],0%
same,%Inh,[17],0%
same,%Inh,[18],5%
same,%Inh,[19],0%
same,%Inh,[20],0%
COc1ccc(Nc2nccc(NCCNC(=O)c3cc4ccccc4s3)n2)cc1 [GSK1379896],%Inh,[1],7%
same,%Inh,[2],0%
same,%Inh,[3],0%
same,%Inh,[4],9%
same,%Inh,[5],0%
same,%Inh,[6],0%
same,%Inh,[7],0%
same,%Inh,[8],0%
same,%Inh,[9],0%
same,%Inh,[10],10%
same,%Inh,[11],29%
same,%Inh,[12],0%
same,%Inh,[13],0%
same,%Inh,[14],0%
same,%Inh,[15],6%
same,%Inh,[16],0%
same,%Inh,[17],0%
same,%Inh,[18],6%
same,%Inh,[19],3%
same,%Inh,[20],0%
O=C(O)C(F)(F)F.O=C(O)C(F)(F)F.O=c1[nH]ccc2nc(N[C@@H]3CCCNC3)nc(Nc3ccc(S(=O)(=O)N4CCOCC4)cc3)c12 [GSK2177277],%Inh,[1],91.6%
same,%Inh,[2],47%
same,%Inh,[3],84%
same,%Inh,[4],46%
same,%Inh,[5],2%
same,%Inh,[6],91.1%
same,%Inh,[7],29%
same,%Inh,[8],53%
same,%Inh,[9],9%
same,%Inh,[10],0%
same,%Inh,[11],0%
same,%Inh,[12],0%
same,%Inh,[13],0%
same,%Inh,[14],0%
same,%Inh,[15],97.4%
same,%Inh,[16],97.6%
same,%Inh,[17],98.1%
same,%Inh,[18],98.1%
same,%Inh,[19],100%
same,%Inh,[20],0%
